We go through 39 compounds from PubChem BioAssay (EPA / NIEHS).

“And” between values parts separate entries of the source, which are not always exact repeats. Equal entries are not always repeated. Some structures have more than one record in an assay (separate samples or runs), and their calls can disagree. The source made the active and inactive calls. The calls were made as follows: active = hit-call score of the fitted dose curve at least 0.9, where 1 is the maximum; inactive = score below 0.9.

Read-out in the assay: Interleukin-8 (IL8), CXCL8 (gene 3576)
The assay is described as follows: BSK_LPS_IL8: BioMAP Diversity Plus: LPS Assay for Interleukin-8 (IL8) Biomarker Activity (AID 2283078). The note with it: primary human HUVEC with PBMC; actives raise or lower the signal. As to the method: BSK_LPS is a cell-based, multiplexed-readout assay that uses umbilical vein endothelium and peripheral blood mononuclear cells, a human vascular primary cell co-culture, with measurements taken at 24 hours after chemical dosing in a 96-well plate.BSK_LPS_IL8 is an assay component measured in the BSK_LPS assay. It measures IL-8 antibody related to regulation of gene expression using ELISA technology.Data from the assay component BSK_LPS_IL8 was analyzed into 1 assay endpoint. This assay endpoint, BSK_LPS_IL8, was analyzed with bidirectional fitting relative to DMSO as the negative control and baseline of activity. Using a type of binding reporter, gain or loss-of-signal activity can be used to understand changes in the signaling as they relate to the gene CXCL8. Furthermore, this assay endpoint can be referred to as a primary readout, because this assay has produced multiple assay endpoints where this one serves a signaling function. To generalize the intended target to other relatable targets, this assay endpoint is annotated to the cytokine intended target family, where the subfamily is interleukins.
The levels of cell surface (or secreted, indicated by the prefix "s") biomarker endpoints were measured by ELISA. Overt cytotoxicity to cells in confluent adherent cultures (all systems other than the BT system) was assessed by measuring total protein levels using sulforhodamine B (SRB) staining in parallel cultures at the time of biomarker measurements, indicated as SRB endpoints. For proliferation assays for adherent cell types, individual cell types are cultured at sub-confluence and relative cell numbers quantified by SRB staining at time points optimized for each system (48 h: 3C and CASM3C systems; 72 h: BT and HDF3CGF systems; 96 h: SAg system). SRB was performed by staining cells with 0.1% SRB after fixation with 10% TCA and reading wells at 560 nm.Viability and proliferation of PBMC (T cells) was quantified by Alamar Blue reduction for the SAg and BT systems. For PBMC viability (referred to as PBMC Cytotoxicity within the assay endpoint names), cells were plated (75,000/well in a 96-well plate) and then chemical samples added for 1 h before addition of activators, SEB and TSST-1 (20 ng/mL final concentration each). Cells were incubated for 90 h. Then, Alamar Blue (20 uL/well) (Invitrogen, Cat DAL1100) was added for 6 h, and the plates were read with a fluorescence microplate reader at 546/580 nm (excitation/emission). For PBMC proliferation, cells were plated and activated as above but incubated for only 16 h prior to addition of Alamar Blue. Plates were read after 6 h.
As to `Nc1cccc(N)n1`, the result was inactive. The same measure, in the same setting: next, `Cc1c(O)cccc1O`: “inactive”. With `O=C(Oc1ccccc1)c1ccccc1C(=O)Oc1ccccc1`, the result was inactive. Turning to `CC(C)c1cccc(C(C)C)c1N`, the result was inactive.

Consider `CC(C)CCCCCOC(=O)CS`, for which the outcome was inactive. Regarding `CC(c1cc(C(C)(C)C)cc(C(C)(C)C)c1O)c1cc(C(C)(C)C)cc(C(C)(C)C)c1O`, the result was inactive. Consider `CCOC(=O)/C=C\C(=O)OCC`, for which the outcome was inactive. Same read-out and setting: in the case of `C=CC(=O)OCCCCCCCC(C)C` it was “inactive”; in that of `C=CC(=O)NCOCCCC`, “inactive”. The same measure, in the same setting: next, `CC(C)[N+](C)(CCOC(=O)C1c2ccccc2Oc2ccccc21)C(C)C`: “inactive”; `CC=C(C)C(C)=O`: “inactive”; `CCCC(C)C(=O)OCC` (stereo not given): “inactive”. Same read-out and setting: in the case of `CCC1(C)C(=O)N(Cl)C(=O)N1Cl` (stereo not given) it was “inactive”; in that of `Nc1nc(N)nc(-c2ccccc2)n1`, “inactive”. Turning to `CCCCCC1=CCCC1=O`, the outcome was inactive.

In the case of `C1CNCCN1`, the result was inactive. For the compound `CCCCCCCCCCCC(=O)N(C)CC(=O)O`, the outcome was inactive. As to `CCCCCCC=O`, the result was inactive. The same measure, in the same setting: in the case of `Oc1c(Cl)cc(Cl)c(Cl)c1Cl` it was “inactive”; in that of `c1ccc2sc(SSN3CCOCC3)nc2c1`, “inactive”. On to `CCOC(=O)C1=NOC(c2ccccc2)(c2ccccc2)C1`, for which the outcome was inactive. Still for that read-out and setting: next, `C=CC(=O)NC(C)(C)C`: “inactive”. Same read-out and setting: in the case of `CC1=CC=C(C(C)C)CC1` it was “inactive”; in that of `O=C1CCCCCCCCCCCN1`, “inactive”; in that of `CC=C(C)C=CC=C(C)C`, “inactive”. Turning to `CC(Cl)COP(=O)(OCC(C)Cl)OCC(C)Cl` (stereo not given), the result was inactive. In the case of `Cc1ccc([N+](=O)[O-])cc1N`, the result was inactive. By AC50 is commonly meant the concentration at which the activity in the assay is half-maximal. Consider `c1ccc2c(c1)[nH]c1ccccc12`, for which the result was inactive and the AC50 is 17 nM (active). For `Fc1ccc(Br)cc1`, the result was inactive. `O=C(Cl)c1c(Cl)c(Cl)c(C(=O)Cl)c(Cl)c1Cl`: the outcome was inactive. As for `Nc1ccc(C(=O)O)cc1`, the outcome was inactive. Turning to `C[N+](C)(C)CCCNS(=O)(=O)C(F)(F)C(F)(F)C(F)(F)C(F)(F)C(F)(F)C(F)(F)C(F)(F)C(F)(F)F`, the AC50 is 31.3 µM (active) and 39.7 µM (active). With `CCNc1nc(NC(C)(C)C)nc(OC)n1`, the result was inactive.

For the compound `CCCCCCCO`, the outcome was inactive.

With `Clc1cc(Cl)c(Cl)c(Cl)c1Cl`, the result was inactive. Turning to `CCOC(=O)C1=NN(c2ccc(Cl)cc2Cl)C(C)(C(=O)OCC)C1` (stereo not given), the result was inactive.

With `CCCCCCOC(=O)CCCCC(=O)OCCCCCC`, the result was inactive.

Turning to `CC1(C)CC(O)CC(C)(C)N1[O]`, the result was inactive. For `COC(OC)(C(=O)c1ccccc1)c1ccccc1`, the AC50 is 16 nM (active).
